Data: PubChem BioAssay AID602393 (Broad Institute, 2012)
About 7,000 (2%) of roughly 350,000 compounds were called active. The sample as a whole holds a higher share of actives than the screen did. Values without a mark were called inactive. Cut-off read from the data, not from the text of the source: active = activation above about 40%; inconclusive = no clear call, values can overlap the other calls; inactive = below that.

experiment: raisers of Bmi1 knock-in reporter signal – mouse ES cells, Bmi1 luciferase knock-in, single point, esBAF inhibitor project, primary screen (AID 602393); settings: 24 h, at 12.5 µM, stronger effect = higher value, 100% = twice the neutral-well signal;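 note: 0% = median of the plate's neutral control wells and 100% = double that signal; a rise in the Bmi1 reporter signal indicates esBAF inhibition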

For CCOc1c2ccc(C(=O)NCc3ccc4c(c3)OCO4)cc2nn1C, which reporter increase is on record?
The reporter increase was -7.4%.

Which reporter increase does the source give for COCC(=O)N(C)C[C@H]1Oc2ncc(-c3cccc(OC)c3)cc2C(=O)N([C@H](C)CO)C[C@H]1C here?
The reporter increase was -0.645%.

Which reporter increase does the source give for C[C@H]1CN([C@@H](C)CO)S(=O)(=O)c2ccc(-c3ccncc3)cc2O[C@@H]1CN(C)C(=O)CC1CC1 here?
Its reporter increase is -3.03%.

Which reporter increase does the source give for COc1ccc(/C=C2/C(=O)N(c3ccccc3)N=C2C)c(OC)c1 here?
Its reporter increase is -1.3%.

With Cc1ccc2[nH]c(=O)c(COC(=O)c3ccccn3)cc2c1 as the molecule, how does the reporter increase read?
Its reporter increase is -2.11%.

Which reporter increase does the source give for COc1ccccc1S(=O)(=O)Nc1ccc2c(c1)C(=O)N(C)C[C@H](OC)[C@H](C)CN[C@H](C)CO2 here?
The reporter increase was -6.13%.

For COc1ccc(S(=O)(=O)Nc2ccc3c(c2)CC(=O)N([C@@H](C)CO)C[C@@H](C)[C@H](CN(C)S(=O)(=O)c2ccccc2)O3)cc1, which reporter increase is on record?
Its reporter increase is 4.43%.

With COc1ccc2nc(NC(=O)c3ccc(Br)s3)sc2c1 as the molecule, how does the reporter increase read?
The reporter increase was 71.6% (active).

For COc1ccc(C2=NN(C(=O)CSc3nnnn3C)C(c3ccco3)C2)cc1 (centres undefined), which reporter increase is on record?
The reporter increase was 18%.

With COc1ccc2cc(C(=O)O)n(CC(=O)c3ccccc3)c2c1 as the molecule, how does the reporter increase read?
The reporter increase was -1.55%.

For COCCN(C[C@H]1[C@@H](c2ccccc2)[C@H](CO)N1C(=O)C1CCC1)C(C)=O, which reporter increase is on record?
Its reporter increase is -2.98%.

With COc1ccc(C(=O)NC2CC(C)(C)NC(C)(C)C2)cc1OC as the molecule, how does the reporter increase read?
Its reporter increase is 0.227%.

For COc1ccc(S(=O)(=O)N(C)C[C@H]2OCCCC[C@H](C)Oc3ccc(NC(=O)Nc4ccc(F)cc4)cc3C(=O)N([C@@H](C)CO)C[C@H]2C)cc1, which reporter increase is on record?
Its reporter increase is 0.828%.

With CCOc1ccc(/C=C(/C#N)c2nnc(N3CCOCC3)n2-c2ccccc2)cc1OC as the molecule, how does the reporter increase read?
Its reporter increase is 2.69%.

With Cc1noc(C)c1NC(=O)N(C)C[C@@H]1Oc2ccc(NS(=O)(=O)c3ccc(Cl)cc3)cc2C(=O)N([C@@H](C)CO)C[C@H]1C as the molecule, how does the reporter increase read?
Its reporter increase is -6.44%.

Which reporter increase does the source give for Cc1ccc(C(=O)COC(=O)c2cccc(N3C(=O)c4c(C)nc5ccccc5c4C3=O)c2)cc1C here?
The reporter increase was 21.8% (active).

Which reporter increase does the source give for CCOC(=O)C1(Cc2ccccc2C)CCCN(C(=O)CCc2c(C)noc2C)C1 (centres undefined) here?
The reporter increase was 4.36%.

With CNC[C@H]1Oc2ccc(NC(=O)Nc3ccc4c(c3)OCO4)cc2CC(=O)N([C@H](C)CO)C[C@H]1C as the molecule, how does the reporter increase read?
The reporter increase was 0.772%.

Which reporter increase does the source give for CCCc1cn(CC[C@@H]2CC[C@@H](NC(=O)C3CC3)[C@H](CO)O2)nn1 here?
The reporter increase was 1.12%.

With COc1ccc(CN2C(=O)C(C)S/C2=N/N=C/c2ccco2)cc1 (centres undefined) as the molecule, how does the reporter increase read?
Its reporter increase is 70.2% (active).

With COc1ccc2nc(SCC(=O)Nc3c(C)cc(C)cc3C)[nH]c2c1 as the molecule, how does the reporter increase read?
Its reporter increase is -3.13%.

Which reporter increase does the source give for COCOc1cc(O)c(C(=O)/C=C/c2ccc(OCOC)c(OCOC)c2)c(OCOC)c1 here?
Its reporter increase is 15.9%.

For CNC[C@H]1Oc2ccc(NS(=O)(=O)c3ccccc3)cc2CC(=O)N([C@H](C)CO)C[C@@H]1C, which reporter increase is on record?
Its reporter increase is -1.73%.

For O=C(C1CCOCC1)N1C[C@H]2[C@@H](c3ccccc31)[C@@H](CO)N2Cc1ccccc1F, which reporter increase is on record?
Its reporter increase is 0.141%.

For COC(=O)c1ccc(OC(=O)c2cnccn2)cc1, which reporter increase is on record?
Its reporter increase is 2.58%.

With C[C@@H]1CN([C@H](C)CO)C(=O)c2cc(C#CC3CC3)cnc2O[C@@H]1CN(C)Cc1ccccn1 as the molecule, how does the reporter increase read?
Its reporter increase is -2.08%.

For Cc1cc(C(=O)Nc2nnc(C3CC3)s2)c(C)s1, which reporter increase is on record?
Its reporter increase is 62.3% (active).

Which reporter increase does the source give for CC(c1ccccn1)N(C)C(=O)c1ccc2nc(Cc3cccc(Cl)c3)oc2c1 (centres undefined) here?
Its reporter increase is 73.4% (active).

With CN1C(=O)c2cc(NC(=O)c3ccccc3)ccc2OC[C@@H]2O[C@@H](CC(=O)NC3CCCC3)CC[C@H]21 as the molecule, how does the reporter increase read?
Its reporter increase is -4.47%.

For COc1ccc(C2CC(c3ccccc3)=NN2C(=O)CSc2nccc(=O)[nH]2)cc1 (centres undefined), which reporter increase is on record?
Its reporter increase is 11.5%.

Which reporter increase does the source give for O=C(NCC(=O)N1CCN(c2ccccc2F)CC1)c1cccs1 here?
The reporter increase was 28.1%.

Which reporter increase does the source give for COc1ccc(OCc2ccc(-c3nc4ccccc4c(=O)n3N)o2)cc1 here?
Its reporter increase is 54.8% (active).

For Cc1ccc(CN(C)C[C@H]2OCc3cn(nn3)CCCC(=O)N([C@@H](C)CO)C[C@H]2C)cc1, which reporter increase is on record?
The reporter increase was 3.63%.

For C[C@@H]1CCCCO[C@@H](CN(C)C(=O)C2CCCCC2)[C@H](C)CN([C@H](C)CO)C(=O)c2cc(NC(=O)CCC(F)(F)F)ccc2O1, which reporter increase is on record?
Its reporter increase is 15.7%.

Which reporter increase does the source give for CCCC(=O)Nc1ccc2c(c1)C(=O)N(C)[C@H]1CC[C@@H](CC(=O)NCc3cccc(F)c3)O[C@H]1CO2 here?
The reporter increase was 11.9%.

For COc1ccc(C2=NN(C(C)=O)C(c3ccccc3)C2)cc1 (centres undefined), which reporter increase is on record?
Its reporter increase is 53.9% (active).

With CC(C)c1ccc(NC(=O)Cn2ncc3ccccc32)cc1 as the molecule, how does the reporter increase read?
The reporter increase was 61.7% (active).

For COC(=O)CNC(=O)c1ccccc1[N+](=O)[O-], which reporter increase is on record?
Its reporter increase is -1.18%.

With CCCC(=O)Nc1ccc2c(c1)OC[C@@H](C)N(Cc1ccccc1F)C[C@@H](C)[C@H](OC)CN(C)C2=O as the molecule, how does the reporter increase read?
The reporter increase was -2.03%.

With COc1ccc(C2CC(c3cccc(OC)c3)=NN2c2ccc(S(N)(=O)=O)cc2)cc1 (centres undefined) as the molecule, how does the reporter increase read?
Its reporter increase is 4.76%.

For C[C@H]1CN([C@@H](C)CO)C(=O)c2cc(C3=CCCCC3)cnc2O[C@H]1CN(C)Cc1ccncc1, which reporter increase is on record?
Its reporter increase is -11.9%.

For CN1CCCCN2[C@@H](CO)[C@@H](c3ccc(C4=CCCC4)cc3)[C@@H]2C1, which reporter increase is on record?
The reporter increase was -22.1%.

Which reporter increase does the source give for Cc1ccsc1/C=C1\SC(N2CCOCC2)=NC1=O here?
Its reporter increase is 57.3% (active).

With O=C(C[C@@H]1CC[C@H]2[C@@H](COC[C@H](O)CN2C(=O)Nc2ccccc2)O1)NCc1ccccc1F as the molecule, how does the reporter increase read?
The reporter increase was 4.71%.

With O=[N+]([O-])c1ccc(N2CCOCC2)cc1 as the molecule, how does the reporter increase read?
The reporter increase was 6.61%.

With O=C(O)C1CC=CCC1C(=O)NCCc1ccccc1 (centres undefined) as the molecule, how does the reporter increase read?
Its reporter increase is -11%.

Which reporter increase does the source give for O=C(C[C@H]1C[C@@H]2c3cc(NC(=O)CC4CC4)ccc3O[C@@H]2[C@H](CO)O1)NCc1ccccn1 here?
Its reporter increase is 0.771%.

Which reporter increase does the source give for O=C(N/N=C/c1c[nH]c2ccccc12)c1ccccc1O here?
The reporter increase was 51.9% (active).

With COc1ccccc1NC(=O)C1CCCN(c2cc(C)nc3ncnn23)C1 (centres undefined) as the molecule, how does the reporter increase read?
Its reporter increase is -8.67%.

Which reporter increase does the source give for CCc1c(C)nc2cc(-c3cccs3)[nH]n2c1=O here?
Its reporter increase is 48.4% (active).

For Fc1ccccc1-c1cc2cc3c(cc2cn1)OCO3, which reporter increase is on record?
The reporter increase was 16.5%.

For Cc1ccc(Cc2c(-c3ccccc3)nc3ccc(Cl)cn23)cc1, which reporter increase is on record?
Its reporter increase is 21%.

With COc1cc(-n2c(C)nc3cc(C(=O)NCc4ccco4)ccc32)cc(OC)c1OC as the molecule, how does the reporter increase read?
Its reporter increase is -1.78%.

With COCc1cccc(-c2csc(C(O)c3ccc(F)cc3)n2)c1 (centres undefined) as the molecule, how does the reporter increase read?
Its reporter increase is 49.8% (active).

For COc1cccc(C(=O)Nc2ccc3nc4n(c(=O)c3c2)CCCCC4)c1, which reporter increase is on record?
Its reporter increase is 38.2%.

With C[C@H](CO)N1C[C@H](C)[C@H](CN(C)CC2CC2)OCCCC[C@H](C)Oc2ccc(NC(=O)c3ccncc3)cc2C1=O as the molecule, how does the reporter increase read?
Its reporter increase is -1.67%.

Which reporter increase does the source give for Cc1noc(C)c1S(=O)(=O)Nc1ccc2c(c1)C(=O)N([C@@H](C)CO)C[C@@H](C)[C@@H](CN(C)Cc1ccccc1)OCCCC[C@H](C)O2 here?
Its reporter increase is -1.71%.

With C/C=C/c1ccc2c(c1)O[C@@H](CN(C)S(C)(=O)=O)[C@@H](C)CN([C@H](C)CO)S2(=O)=O as the molecule, how does the reporter increase read?
The reporter increase was -0.163%.

For COc1ccccc1C(=O)NCCC(=O)NC1=NCCS1, which reporter increase is on record?
The reporter increase was 4.18%.

Which reporter increase does the source give for Cc1noc(C)c1S(=O)(=O)N(C)C[C@H]1Oc2ccc(NC(=O)Cc3ccccc3)cc2CC(=O)N([C@@H](C)CO)C[C@H]1C here?
The reporter increase was 6.49%.

Which reporter increase does the source give for CS(=O)(=O)N1C[C@@H](O)COC[C@@H]2O[C@H](CC(=O)NC3Cc4ccccc4C3)CC[C@H]21 here?
Its reporter increase is -3.82%.

For CCCC(=O)Nc1ccc2c(c1)C(=O)N(C)[C@@H]1CC[C@H](CC(=O)NCCN3CCCCC3)O[C@@H]1CO2, which reporter increase is on record?
The reporter increase was 0.938%.

With CC(=O)Nc1ccc(S(=O)(=O)Nc2ccc(N3CCOCC3)c(F)c2)cc1 as the molecule, how does the reporter increase read?
The reporter increase was 0.869%.

Which reporter increase does the source give for CNC[C@H]1OCCCC[C@@H](C)Oc2ccc(NC(=O)c3ccccc3)cc2C(=O)N([C@@H](C)CO)C[C@H]1C here?
Its reporter increase is 9.15%.

For O=C(CCSc1ccccc1)N1CCN(c2ccccc2F)CC1, which reporter increase is on record?
Its reporter increase is 65.1% (active).

For CCOC(=O)c1ccccc1CN1C(=O)c2ccccc2S1(=O)=O, which reporter increase is on record?
Its reporter increase is 0.163%.

For CN(C)c1ccc(CSc2ccccc2)cc1, which reporter increase is on record?
The reporter increase was 75.8% (active).

Which reporter increase does the source give for COc1ccccc1-c1c(C)nn2c(C)c(C(C)=O)cnc12 here?
Its reporter increase is -4.24%.

Which reporter increase does the source give for O=C(C[C@@H]1C[C@H]2c3cc(NS(=O)(=O)c4ccc(F)cc4)ccc3O[C@H]2[C@@H](CO)O1)NCc1ccccc1F here?
Its reporter increase is 12.4%.

With Cc1ccc(S(=O)(=O)Nc2ccc3c(c2)C(=O)N([C@@H](C)CO)C[C@H](C)[C@@H](CN(C)C(=O)Cc2ccccc2)OCCCC[C@H](C)O3)cc1 as the molecule, how does the reporter increase read?
The reporter increase was 0.836%.

Which reporter increase does the source give for Cc1cccc(S(=O)(=O)N2C[C@H]3[C@@H](c4ccccc42)[C@H](CO)N3Cc2ccc3c(c2)OCO3)c1 here?
The reporter increase was -3.41%.

For O=C(NCCCn1ccnc1)c1cc(Br)c(Br)s1, which reporter increase is on record?
The reporter increase was -10.5%.

For C[C@@H]1CN([C@H](C)CO)C(=O)Cc2cc(NC(=O)C3CCCCC3)ccc2O[C@@H]1CN(C)S(C)(=O)=O, which reporter increase is on record?
Its reporter increase is -5.11%.

With CCCn1nnnc1NC(=O)COc1ccc(Cl)cc1C as the molecule, how does the reporter increase read?
Its reporter increase is -3.97%.

With CCc1cc2c(=O)c(-c3ccon3)c(N)oc2cc1OC as the molecule, how does the reporter increase read?
Its reporter increase is 50.4% (active).

Which reporter increase does the source give for COc1ccc(-c2csc(Nc3cccc(C)n3)n2)cc1OC here?
The reporter increase was 86.6% (active).

With CCC(=O)Nc1ccc2c(c1)C(=O)N(C)[C@@H]1CC[C@@H](CC(=O)Nc3cccc(OC)c3)O[C@@H]1CO2 as the molecule, how does the reporter increase read?
Its reporter increase is -2.81%.

For C[C@@H]1CN([C@H](C)CO)C(=O)c2ccccc2-c2ccccc2CO[C@H]1CN(C)C(=O)CCC(F)(F)F, which reporter increase is on record?
The reporter increase was -0.31%.

For Cc1cc(=O)c2ccc(NC(=O)c3ccccc3)cc2[nH]1, which reporter increase is on record?
Its reporter increase is 1.23%.
